This is a sample that favours compounds with a hit; in the whole collection about 2.3% have one here.
Tau fibril ThT = blocks human tau fibril formation measured by thioflavin T; P10636; recombinant tau K18 P301L, heparin-induced fibrillization, ThT fluorescence; Potency, µM (top dose mostly 57.4 µM), inactives show top-dose activity, negative = inhibition, most hits filed as inhibitors; actives 2.1% (n = 270,000); also: potency is read from the fitted curve at half-maximal effect; nearly all actives have a fitted effect of over 55% in size
Target sequence (P10636 561-689 P618L limits assumed): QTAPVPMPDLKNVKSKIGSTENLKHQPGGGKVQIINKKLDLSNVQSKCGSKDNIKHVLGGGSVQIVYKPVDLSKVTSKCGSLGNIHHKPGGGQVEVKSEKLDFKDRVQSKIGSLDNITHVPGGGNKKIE
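Heparin-induced fibrillization of the P301L-mutant K18 repeat-domain fragment of human tau was followed by ThT binding in quantitative high-throughput format.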
Tau fluor cs = counter-screen for tau fibril formation inhibitors. tau K18 P301L Alexa594 fluorescence, heparin fibrillization. Potency, µM (highest dose often 57.7 µM), without a hit: at the top dose activity change, negative = decrease. actives 0.93% (n = 280,000). AID 1463; also: potency is read from the fitted curve at half-maximal effect; nearly all actives have a fitted effect of over 55% in size
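Human tau K18 P301L (15 uM unlabeled, 0.24 uM Alexa 594-labeled) in 100 mM sodium acetate pH 7 with 20 uM heparin, 6 hr at 37 C. ThT 30 uM added, 1 hr ambient; Alexa 594 FP and total fluorescence read at 555/632 nm.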
Tau FP inhib = inhibitors of human tau fibril formation. actives 0.39% (n = 280,000). P10636. K18 P301L tau heparin fibrillization, Alexa594 FP, 6 h. Potency, µM (titrated, usually from 57.7 µM), for inactives: at the top dose activity, negative = inhibition, most hits filed as inhibitors; also: potency is read from the fitted curve at half-maximal effect; nearly all actives have a fitted effect of over 55% in size
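Compound effects on tau fibrillization are measured by Alexa 594 fluorescence polarization (ex 555, em 632 nm). K18 P301L tau is used at 15 uM with 0.24 uM labeled tracer, and 20 uM heparin induces aggregation over 6 hr at 37 C.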
USP1 inh = USP1/UAF1 (human) deubiquitinase inhibition. Potency, µM (highest dose often 57.1 µM), without a hit: at the highest dose activity change, negative = inhibition, actives largely listed as inhibitors. actives 0.23% (n = 390,000). recombinant USP1/UAF1, Ub-Rhodamine cleavage fluorescence; also: potency is read from the fitted curve at half-maximal effect; nearly all actives have a fitted effect of over 60% in size
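USP1/UAF1 complex at 1 nM was preincubated with compound for 15 min at room temperature, then Ub-Rho substrate (150nM final) was added. Fluorescence (480/540 nm) was read kinetically, 6 reads every 60 seconds.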
Coupling enz = counter-screen for Giardia aldolase inhibitors: coupling enzyme system; coupling enzyme system counterscreen, AmpLite Red fluorescence; activity change, negative = inhibition, % at 58.2 µM, hits read low; actives 0.67% (n = 290,000); in the data active = activity change below about -30%
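Final compound at 57.5 uM, incubated 10 min at RT with coupling enzyme reagent (glyceraldehyde-3-phosphate), then 20 min with substrate and AmpLite Red detection. Fluorescence read at 525/598 nm; tests interference with the coupling assay, not aldolase inhibition.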
The depositor's hits bear a star; u = inconclusive; x = no result given; [ ] = another dose, or the depositor's remark. Unless noted, calls follow the shape of the dose curve; as a rule, active = well fitted curve in the direction sought with a large enough effect; inconclusive = small, poorly fitted or top-dose-only effect, or another doubt; inactive = no such curve, though single readings can be large; an effect the other way counts as inactive or inconclusive. % is scaled to controls: 0 for no effect and ±100 for the full control effect.

SMILES	Tau fibril ThT	Tau fluor cs	Tau FP inhib	USP1 inh	Coupling enz
CC(=O)C1=C(c2cccc([N+](=O)[O-])c2)N(C(C)=O)n2c(C)nnc2S1	3.55µM*	-29.4%	u	14.1µM*	1.8
O=C(COC(=O)c1cn(-c2ccccc2)nc1-c1cccnc1)NC1CC1	-3.7%	-2.3%	0.8%	-23.8%	3.1
COc1cc(N2CCCC2)c(OC)cc1/C=C1/NC(=S)NC1=O	11.2µM*	u	-5.6%	u	-8.9
O=C(O)CC/C(=N/Nc1ccc([N+](=O)[O-])cc1)C(=O)O	u	-16.4%	-15.7%	-6.9%	11.0
CCOc1ccccc1NC(=S)N1CCCCCC1	x	x	x	-19.8%	2.7
Cc1cccc(N2C(=O)c3cccc4c(N(C)CCO)ccc(c34)C2=O)c1	u	-20.5%	-1.4%	28.2µM*	-5.9
CC[C@@H]1C(c2cccc(Cl)c2)=NN(c2ccccc2)[C@H]1C(=O)N1CCOC1=O	u	u	0.3%[81.3 µM]	x	-5.9
CCOC(=O)CCc1c(C)c2ccc(O)cc2oc1=O	-7.7%	1.3%	4.6%	-13.4%	-39.2*
Cc1ccc(C(=O)Nc2cccc([N+](=O)[O-])c2)cc1S(=O)(=O)Nc1ccc(NC(=O)c2ccccc2)cc1	-16.2%	4.47µM*[quencher]	u	-15.8%	-3.7
CCn1c(Cl)c(C=O)s/c1=N\S(=O)(=O)c1ccccc1	8.91µM*	-26.7%	7.08µM*	-18.2%	4.7
Oc1ccc(/C=N/Nc2nc(N3CCCCCC3)nc(N3CCCCCC3)n2)c(O)c1	u	10µM*[quencher]	-13.6%	-10.5%	-2.7
CCOc1ccc(Nc2nc(N)c(C(=O)c3ccccc3Cl)s2)cc1	u	15.8µM*[quencher]	2.7%	29.3%	x
O=C(O)c1ccc(N/N=C/c2ccc(-c3cc(Cl)ccc3Cl)o2)cc1	x	10.2%[0.0958 µM]	-0.9%[0.0958 µM]	-14.5%	9.6
CC1=NN(c2ccccc2)C(=O)/C1=C/c1cn(C)c2ccccc12	2.82µM*	u	7.9%	-8.8%	-2.4
CC(=O)Nc1ccc(/C=C/c2ccc3cccc([N+](=O)[O-])c3n2)cc1	x	u	-9.8%	-12.7%	-4.8
O=C(NCc1cccc(C(F)(F)F)c1)c1cccc2c1C(=O)c1ccc(N3CCC(Cc4ccccc4)CC3)cc1S2(=O)=O	x	x	x	25.1µM*	x
COc1ccc(NS(=O)(=O)c2ccc(NS(=O)(=O)c3ccc4c(c3)OCCO4)cc2)cc1	3.7%	u	u	-15.6%	x
CCOc1cc(C(=O)Nc2ccc3nc(Nc4cccc(Cl)c4)cc(C)c3c2)cc(OCC)c1OCC	u	2.24µM*[quencher]	-6.8%	-27.7%	x
Cc1onc(-c2c(F)cccc2Cl)c1C(=O)NCCc1ccncc1	x	x	x	0.7%	x
O=C(Nc1ccc(N2CCOCC2)c2nonc12)C1CCCC1	u	-17.2%	u	u	-41.2*
Cc1[nH]c2ccccc2c1/C=N/NC(=O)CNC(=O)c1cccs1	u	u	4.1%	-11.1%	-0.5
CCCCOC(=O)c1cccc(NC(=O)/C=C/c2ccccc2Cl)c1	6.9%	u	10µM*	-21.3%	x
Cc1cccc(NC(=O)NC2COc3ccccc3C2)c1C (centres undefined)	6.1%	6.0%	-5.4%	1.3%	x
CCOC(=O)c1c(C)[nH]c(C=Nc2ccc(OC)cc2)c1O	u	-25.4%	8.2%	-18.0%	-5.5
Cc1ccc(C)c(Cn2c(=O)n(Cc3ccc(C(=O)NC4CCN(Cc5ccccc5)CC4)cc3)c(=O)c3ccccc32)c1	-5.2%	-13.3%	-2.1%	-14.0%	x
SMILES	Tau fibril ThT	Tau fluor cs	Tau FP inhib	USP1 inh	Coupling enz
Cc1ccc(NC(=O)N2CCC(N3CCN(Cc4ccccc4)C(=O)C3=O)CC2)cc1Cl	8.6%	-9.8%	-14.4%	u	x
N[C@H](C(=O)N[C@@H]1C(=O)N2C(C(=O)O)=C(Cl)CS[C@@H]12)c1ccccc1	x	x	x	x	-2.0
COc1ccccc1N1C(=O)N(C(C)=O)C2C1Nc1ccccc1N2C (centres undefined)	u	-27.0%	u	u	-40.3*
Cc1nn2c(=O)cc(COC(=O)c3ccco3)nc2s1	-5.0%	-6.4%	-5.0%	-21.6%	x
Cn1c(N)c(C(=O)COC(=O)c2cc(-c3ccccc3)nc3ccccc23)c(=O)n(Cc2ccccc2)c1=O	-0.8%	u	14.1µM*	-22.3%	1.9
CCOC(=O)CN1C(c2ccc(O)cc2)Nc2ccc(Br)cc2C1c1ccccc1 (centres undefined)	u	7.08µM*[quencher]	u	-3.4%	-0.7
Cc1ccc(-c2nc(N)sc2-c2ccc(C)cc2)cc1	u	14.1µM*[quencher]	-13.8%	-17.7%	-1.6
COc1cc2c(cc1OC)-c1cc3nc4ccccc4nc3n1C(C)(C)C2	u	u	u	x	-3.3
COc1ccc(-n2nc(C(=O)Nc3ccc(Cl)cn3)c3c4ccccc4n(C)c3c2=O)cc1	0.1%	-3.3%	-5.3%	-27.8%	x
Cc1ccc(OC(C)C(=O)N=Nc2c(O)[nH]c3ccc([N+](=O)[O-])cc23)cc1 (centres undefined)	u	15.8µM*[quencher]	6.0%	-19.3%	0.3
COc1cc(C(CC(=O)Nc2ccc(F)cc2F)N2Cc3ccccc3C2=O)cc(OC)c1OC (centres undefined)	1.3%	-0.9%	0.7%	u	x
COc1ccccc1Nc1ccc([N+](=O)[O-])cc1N	14.1µM*	u	12.9%	u	-5.5
CCOC(=O)c1sc(NC(=O)c2cc(-c3ccc(C)cc3)nc3ccccc23)c(C#N)c1C	u	-26.3%	u	-7.5%	4.6
NCCC[C@@H](CC(=O)N[C@@H]1CCNC[C@H]1C(=O)N[C@H](CC(=O)N[C@@H](CCC(=O)O)CC(=O)O)Cc1ccccc1)NC(=O)C[C@H](CO)NC(=O)[C@@H]1CNCC[C@H]1N	-5.4%	-1.3%	0.1%	x	-6.1
CCOC(=O)c1cccc(NC(=O)N2CCC(CN3CCc4ccccc4C3)CC2)c1	-5.0%	-6.2%	0.6%	-16.9%	x
COc1ccc(NC(=O)c2c(Nc3ccccc3)sc(C(=O)c3ccc(F)cc3)c2N)cc1	11.2µM*	u	3.0%	-15.2%	-4.1
CC(=O)N1CCSc2ccc(S(=O)(=O)Nc3ccccc3C)cc21	x	x	x	-20.5%	x

Assay outcomes from PubChem.
